Source: PubChem BioAssay (Tox21)
“And” between values parts separate entries of the source, which are not always exact repeats. Equal entries are not always repeated. Results filed as inconclusive are left out. Some compounds were tested as several samples or in several runs, with calls that do not always agree. The source made the active and inactive calls. Calls follow the shape of the dose curve; as a rule, active = well fitted cell-killing curve with a large enough effect in the repeat runs; inconclusive = weak or mixed curves, or effect the other way; inactive = no such curve, though single readings can be large or run the other way.

assay: qHTS assay for identifying genotoxic compounds that show differential cytotoxicity against isogenic chicken DT40 cell lines with known DNA damage response pathways - wild type cell line (AID 743012); conditions: DT40 wild type chicken cells viability, CellTiter-Glo, 40 h; series mostly up to 68.4 µM; activity change, negative = cytotoxicity: at the top concentration; also: nearly all actives have a fitted effect of over 60% in size
Source text: U.S. Tox21 Program National Center for Advancing Translational Sciences [NCATS] NIH Chemical Genomics Center [NCGC] U.S. Environmental Protection Agency [EPA] National Institutes of Environmental Health Sciences [NIEHS] National Toxicology Program [NTP] U.S. Food and Drug Administration [FDA] Tox21 Assay Overview: DNA repair pathways play a critical role in cellular homeostasis by repairing DNA damage induced by endogenous processes and xenobiotics. Isogenic chicken DT40 cell lines deficient in different DNA repair pathways can be used to identify genotoxic compounds and aid in characterizing the nature of the DNA damage induced. Two DNA repair-deficient cell lines with disrupted genes, Rad54/Ku70 or Rev3, were used to screen the Tox21 10K compound library. Possible genotoxicity was based on the presence of a significant increase in cytotoxicity in one or more of the DNA repair-deficient cell lines compared to that observed in the parental DNA repair-proficient cell line. CellTiter Glo viability assay (Promega, Madison, WI) was used to measure cell viability in these cells after compound treatment. This assay includes the data from the wild type cell line.
Tox21 Assay Protocol Summary: 300 DT40 wild type cells in 5 uL/well were dispensed into white, solid-bottom 1536-well plates using a Multidrop Combi (ThermoFisher Scientific, Waltham, MA) dispenser. After the assay plates were incubated at 37 C/5% CO2 for approximately 0.5 hour, 23 nL of compounds dissolved in DMSO, positive controls or DMSO only was transferred into the assay plate by a pintool work station (Kalypsys, San Diego, CA). The assay plates were incubated at 37 C/5% CO2 for 40 hours. After 5 uL per well of CellTiter-Glo reagent was added into each well of the assay plates, the plates were incubated for 30 min at room temperature and the luminescence intensity of the plates was measured using a ViewLux (PerkinElmer, Shelton, CT) plate reader.
% is scaled to controls: 0 for no effect and ±100 for the full control effect; potency is read from the fitted curve at half-maximal effect.

| Compound | Potency | activity change, negative = cytotoxicity |
| --- | --- | --- |
| Clc1ccc(C(Cn2ccnc2)OCc2ccsc2Cl)c(Cl)c1 (stereo not given) | 7.5 µM (active) | – |
| CC(=O)Nc1ccc(O)cc1 | inactive | – |
| CNCC[C@H](Oc1cccc2ccccc12)c1cccs1 | 5.31 µM (active) | – |
| CN(C)c1ccc(N=Nc2ccccc2C(=O)O)cc1 | – | 8.46% (inactive) |
| Nc1ncnc2c1ncn2[C@@H]1O[C@H](COP(=O)(O)O)[C@@H](O)[C@H]1O | – | 3.16% (inactive) |
| Cc1occc1SSc1ccoc1C | 19.3 µM (active) | – |
| CNC(=S)NN | 7.7 µM (active) | – |
| CCCCCCCCCCCCCCNCCO | 11.9 µM (active) | – |
| CNC(=O)c1cc(Oc2ccc(NC(=O)Nc3ccc(Cl)c(C(F)(F)F)c3)cc2)ccn1 | 4.73 µM (active) | – |
| Clc1ccc(C(c2ccccc2Cl)C(Cl)Cl)cc1 (stereo not given) | 23.7 µM (active) | – |
| CCCCCCCC/C=C\CCCCCCCC(=O)NCc1ccc(O)c(OC)c1 | 13.3 µM (active) | – |
| Cc1cc(Nc2ccc(O)cc2)ccc1N | 15.3 µM (active) | – |
| O=C(O)c1cccc(Cl)n1 | 19.3 µM (active) | – |
| ClC/C=C\CCl | – | -14.4% [at 95 µM] (inactive) |
| CCCCCCCCCCCCOC(=O)c1cc(O)c(O)c(O)c1 | 609 nM (active) and 386 nM (active) | – |
| CCN(CC)CCOC(=O)C1(C2CCCCC2)CCCCC1 | 26.6 µM (active) | – |
| C1CC(COCC2CO2)CCC1COCC1CO1 (stereo not given) | 30.6 µM (active) | – |
| CO[C@H]1C=CO[C@@]2(C)Oc3c(C)c(O)c4c(O)c(cc(O)c4c3C2=O)NC(=O)/C(C)=C\C=C/[C@H](C)[C@H](O)[C@@H](C)[C@@H](O)[C@@H](C)[C@H](OC(C)=O)[C@@H]1C | inactive and 13.8 µM (active) | – |
| C[n+]1c2cc(N)ccc2cc2ccc(N)cc21 (tested in a mixture with another compound) | 5.96 µM (active) | – |
| Oc1c(Br)cc(Br)c2cccnc12 | 11.9 µM (active) | – |

| Compound | Potency | activity change, negative = cytotoxicity |
| --- | --- | --- |
| CCCCCCOc1cc(C)c(O)c(C)c1C | 19.6 µM (active) | – |
| COc1ccc2sc(C(=O)Nc3nnn[nH]3)c(OC(C)C)c2c1 | 30.5 µM (active) | – |
| Oc1ccc(-c2ccccc2)c(Cl)c1 | – | 13% (inactive) |
| CC(C)(c1cc(Br)c(OCCO)c(Br)c1)c1cc(Br)c(OCCO)c(Br)c1 | 7.52 µM (active) | – |
| CCC(C)(C)c1cc(O)c(C(C)(C)CC)cc1O | 17.2 µM (active) | – |
| CCCC(CC)CCCCCCCN (stereo not given) | – | -21.8% [at 95 µM] (inactive) |
| CC(C)=C1CC[C@@H](C)CC1=O | – | 1.59% (inactive) |
| C(=C/c1ccccc1)/c1ccccc1 | – | 13.6% [at 95 µM] (inactive) |
| CC(C)(C)C1=CC(=O)C=C(C(C)(C)C)C1=O | – | 2.66% (inactive) |
| CC(O)C#CC(C)O (stereo not given) | 9.59 µM (active) | – |
| CCCCCCCOC(=O)c1ccc(O)cc1 | – | -8.59% (inactive) |
| COc1cc(C(C)C)c2c(c1)S(=O)(=O)N(COc1cc(=O)n3cccc(OCCN4CCCCC4)c3n1)C2=O | 13 µM (active) | – |
| [O]=[Zr] | – | -1.77% (inactive) |
| Cc1cc2c(C(C)C)c(O)c(O)c(C=O)c2c(O)c1-c1c(C)cc2c(C(C)C)c(O)c(O)c(C=O)c2c1O | 10.6 µM (active) | – |
| O=C(O)CCn1c2c(c3ccccc31)C[C@H](NS(=O)(=O)c1ccc(F)cc1)CC2 | – | 11.2% (inactive) |
| C=C[C@](C)(O)CC[C@@H]1[C@@]2(C)CCCC(C)(C)[C@@H]2CC[C@@]1(C)O | 24.3 µM (active) | – |
| CN(C)CCCN1c2ccccc2CCc2ccccc21 | 13.3 µM (active) and 8.63 µM (active) | – |
| C[C@@H]1CC[C@H]2C(C)(C)[C@H]3C[C@@]12CC[C@@]3(C)O | – | 25.7% (inactive) |
| C=C(c1ccc(C(=O)O)cc1)c1cc2c(cc1C)C(C)(C)CCC2(C)C | – | -7.56% (inactive) |
| CCCCCCCCCCCCN(CCO)CCO | 0.86 µM (active) | – |
